V-ATPase pHluor: alters yeast V-ATPase proton transport; S. cerevisiae, pHLuorin cytosolic pH fluorescence; response, % at 10 µM; hit rate 0.37% among 350,000; in the data active = response mostly above about 7.3%, no sharp cut-off; inactive = mostly below about 5.4%; also: actives read high
SKKanGAS inh: SKKanGAS growth inhibition; S. pyogenes SKKanGAS, kanamycin growth, BacTiter-Glo, 6 h; hit rate 1.3% among 300,000; inhibition, % at 7.5 µM;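 active = mean replicate score, as percent of positive control median, at least 50; inconclusive = mean below 50 but one replicate at or above 50; inactive = mean and every replicate below 50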;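 also: strain carries kanamycin resistance gene driven by streptokinase promoter and grows in 40 µg/ml kanamycin; loss of luminescence reflects streptokinase promoter inhibition or plain growth inhibition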
tim10-1 inh: tim10-1 yeast growth inhibition | S. cerevisiae tim10-1 ts strain growth, BacTiter-Glo, 24 h | inhibition, % at 20 µM | hit rate 2.2% among 330,000 | AID 463190;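 active = inhibition of at least 40%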;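 also: mutant grown at 25 °C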
tim23-1 inh: growth inhibitors of tim23-1 mutant yeast | S. cerevisiae tim23-1 growth, BacTiter-Glo luminescence, 24 h | inhibition, % at 20 µM | hit rate 1.3% among 330,000 | AID 463212;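 active = growth inhibition of the mutant yeast at or above 50%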;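 also: temperature-sensitive mutant grown at 25 °C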
PfHsp90 set2: reduces growth (ATP signal) of yeast expressing P. falciparum Hsp90. S. cerevisiae expressing PfHsp90, BacTiter-Glo ATP, 48 h; yeast lacking PDR1 and PDR3 efflux regulators. inhibition, % at 9.4 µM. hit rate 0.32% among 310,000. AID 504621;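 active = every replicate shows inhibition above about 80%, whatever the replicate mean, limit read from the data; inconclusive = mean inhibition reaches the set limit but some replicate falls short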
TIM10 inh: TIM10 yeast growth inhibition; S. cerevisiae TIM10 strain growth, BacTiter-Glo luminescence, 24 h; inhibition, % at 10 µM; hit rate 1.4% among 330,000;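 active = inhibition of 40% or more at the single tested concentration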;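 also: wild-type TIM10 isogenic control strain grown at permissive 25 °C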
tim10-1 conf: tim10-1 yeast growth inhibition, confirmed | shares compounds with tim10-1 inh | S. cerevisiae tim10-1 ts strain growth, BacTiter-Glo, 24 h | inhibition, % at 20 µM | hit rate 56% among 7,400;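 active = inhibition of yeast growth at or above a set limit in either of two repeat tests at 20 µM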;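 also: tim10-1 mutant grown at permissive 25 °C to find synthetic lethal compounds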
tim10 confirm: confirmation of TIM10 yeast growth inhibitors; inhibition, % at 10 µM; AID 463215; shares compounds with TIM10 inh; hit rate 63% among 4,600; S. cerevisiae tim10 strain growth, BacTiter-Glo luminescence, 24 h;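 active = inhibition of yeast growth at or above a set limit in either of two replicates at 10 µM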; also: this counterscreen used the strain with wild-type TIM10
Large screens that a line does not name were inactive (follow-up assays come after a bar, where shown). Hits are enriched below; roughly 4.6% of the tested compounds scored in any of these assays.

CNc1ccc(/C=C2\CSc3ccccc3C2=O)cc1[N+](=O)[O-]	tim10-1 inh 45, TIM10 inh 46 (no result: PfHsp90 set2) | tim10-1 conf 40 | tim10 confirm inactive
COc1cccc(OC)c1C(=O)Nc1ccccc1C(=O)N1CCCCCC1	none
O=C(O)/C=C/C(=O)c1ccc2c(c1)NC(=O)CO2	none
O=C(Nc1ccc(F)cc1)c1cccc2c1C(=O)N(Cc1ccccn1)C2	tim10-1 inh 68, TIM10 inh 44 (no result: SKKanGAS inh) | tim10-1 conf 65 | tim10 confirm inactive
Oc1ccccc1CC=NC1CCCCC1	none (no result: SKKanGAS inh, tim10-1 inh, tim23-1 inh, TIM10 inh)
O=C(Nc1ccc(OC(F)F)cc1)Nc1cccc(C(F)(F)F)c1	SKKanGAS inh 59, tim10-1 inh 57, TIM10 inh 63 | tim10-1 conf 51 | tim10 confirm 52
CC(=O)N(Cc1ccc(F)cc1)C1=C(NCCc2ccccc2)C(=O)c2ccccc2C1=O	tim10-1 inh 41, TIM10 inh 45 | tim10-1 conf inactive | tim10 confirm 31
O=C(COC(=O)c1ccc(Br)cc1)Nc1ccccc1Br	none
CC(=O)C(Sc1nc(N(C)C)nc(N(C)C)n1)C(=O)Nc1ccccc1 (stereo not drawn)	tim10-1 inh 40, TIM10 inh 97 | tim10-1 conf inactive | tim10 confirm inactive
Cn1nnnc1Sc1ccc([N+](=O)[O-])cc1Cl	none (no result: PfHsp90 set2)
COc1ccc(-c2cc(C(=O)N3CCN(C(c4ccccc4)c4ccccc4)CC3)no2)cc1OC	tim10-1 inh 51, TIM10 inh 56 | tim10-1 conf 60 | tim10 confirm 45
COc1ccc(C2=CCCCCC2)cc1OC	none (no result: SKKanGAS inh, tim10-1 inh, tim23-1 inh, PfHsp90 set2, TIM10 inh)
COc1ccc(N2CCN(C(=O)c3sc4nc(-c5ccc(F)cc5)cn4c3C)CC2)cc1	none
CC(C)(C)OC(=O)CN1C(=O)S/C(=C\c2ccc(-c3cccc(C(=O)O)c3)o2)C1=O	none (no result: V-ATPase pHluor, PfHsp90 set2)
O=C(Nc1ccc(Cl)c(Cl)c1)OCc1cccnc1	tim10-1 inh 50, TIM10 inh 44 | tim10-1 conf 47 | tim10 confirm 30
CCOc1ccc2c(c1)c1nnc(SCC3CCCO3)nc1n2C (stereo not drawn)	tim10-1 inh 46, TIM10 inh 44 (no result: PfHsp90 set2) | tim10-1 conf 30 | tim10 confirm 47
COc1ccc(-c2ccnc3nc(N4CCN(c5ccccc5)CC4)nn23)cc1	tim10-1 inh 43, TIM10 inh 47 (no result: PfHsp90 set2) | tim10-1 conf 36 | tim10 confirm inactive
CCOC(=O)C(C(=O)OCC)C(Nc1ccc(Br)cc1)c1ccccc1 (stereo not drawn)	tim10-1 inh 51, TIM10 inh 51 | tim10-1 conf 39 | tim10 confirm 52
O=C(O)/C=C\c1cccc(-n2nnnc2SCc2ccccc2F)c1	none
CC[n+]1c(/C=C/Nc2ccccc2)sc2ccccc21	none
COc1ccc(NCc2nnc(SCc3ccc(Cl)cc3)n2-c2ccccc2)cc1	tim10-1 inh 52, TIM10 inh 54 | tim10-1 conf 39 | tim10 confirm inactive
COc1ccccc1Nc1nc(N)nc(CSC(=S)N2CCCCC2C)n1 (stereo not drawn)	tim10-1 inh 42, TIM10 inh 49 | tim10-1 conf inactive | tim10 confirm inactive
CC(C)NS(=O)(=O)c1ccc(OCC(=O)N2CCN(c3ccccc3)CC2)cc1	none
CCC1CSC(Nc2ccc(C(=O)/C=C/c3cccc(C)c3)cc2)=N1 (stereo not drawn)	tim10-1 inh 57, TIM10 inh 62 | tim10-1 conf 44 | tim10 confirm 62
CCCc1ccc(OC(=O)c2ccc(O)cc2Cl)cc1	SKKanGAS inh 81, tim10-1 inh 51, TIM10 inh 41 | tim10-1 conf 38 | tim10 confirm 45
C[n+]1c2n(c3ccccc31)N=C(c1ccc(Br)cc1)CS2	tim10-1 inh 44, TIM10 inh 43 (no result: PfHsp90 set2) | tim10-1 conf 44 | tim10 confirm 32
CC1(C)CCCC2(C)C(OCCO)=CC(=O)C=C12 (stereo not drawn)	none (no result: SKKanGAS inh, tim10-1 inh, tim23-1 inh, PfHsp90 set2, TIM10 inh)
COc1ccccc1N=c1scc(-c2ccc3c(c2)NC(=O)CO3)n1CC1CCCO1 (stereo not drawn)	none
